Screening data: PubChem BioAssay, National Center for Advancing Translational Sciences (NCATS)
Only some compounds are listed: those with a hit (about 19% of all), similar ones and a draw of the others.
HT1080 IDH1KD tx – toxicity to HT-1080 IDH1 knockdown cells (counter line). HT-1080 IDH1 knockdown viability, ATP luminescence, 48 h. Potency, µM (titrated, usually from 46.1 µM), without a hit: at the highest dose activity, negative = toxicity, actives largely listed as cytotoxic. hit rate 2% among 360,000;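 also: potency is read from the fitted curve at half-maximal effect; 0% = DMSO wells and -100% = cell-free medium wells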
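IDH1KD HT-1080 cells, 750/well, RPMI + 5% FBS; compound pinned after 2 h settling; 48 h, 37 °C; CellTiter-Glo luminescence; % activity normalised to DMSO and no-cell wells; curves fitted, classed by r2 and efficacy.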
DT40 TDP1 no CPT – qHTS for Inhibitors of human tyrosyl-DNA phosphodiesterase 1 (TDP1): qHTS in cells in absence of CPT; DT40 Tdp1-/- hTDP1 cells, no CPT, ATP luminescence, 48 h; Potency, µM (highest dose often 46.2 µM), for the others: at the top dose activity change, negative = growth inhibition, hits mostly inhibitors; hit rate 15% among 420,000; AID 686978, 2013; also: potency is read from the fitted curve at half-maximal effect; nearly all actives have a fitted effect of over 55% in size
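No-CPT arm: Tdp1-/-;hTDP1 DT40 cells (400/well) plus compounds, incubated ≥48 hr at 37 °C. Readout CellTiter-Glo luminescence.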
IL-1B inflam inh – inhibitors of inflammasome signaling (IL-1 beta secretion). AID 743279. THP-1 LPS/ATP IL-1B secretion, AlphaLISA, 16 h; active compounds read low. hit rate 4.7% among 360,000. activity change, % at 57.5 µM; in the data active = activity change below about -50%; inconclusive = mostly about -30% to -49%
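THP-1 cells pretreated 1 hr with compounds (up to 57.5 uM final), then stimulated with LPS (250 ng/mL final) plus ATP (1.25 mM final); secreted IL-1B measured by AlphaLISA after 16 hr, decreased signal indicating inhibition.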
HT1080NT lethal – kills 2HG-producing HT-1080-NT fibrosarcoma cells | AID 686970 | HT-1080-NT fibrosarcoma viability, CellTiter-Glo ATP luminescence, 48 h | hit rate 1.6% among 360,000 | Potency, µM (highest dose often 46.1 µM), without a hit: at the top dose activity, negative = less viability, hits mostly cytotoxic;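 also: NT is the 2HG producing partner of a matched IDH1 knockdown line; potency is read from the fitted curve at half-maximal effect; 0% = DMSO-treated cells and -100% = media-only wells without cells; nearly all actives have a fitted effect of over 55% in size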
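Read-out is CellTiter-Glo luminescence after 10 minutes at room temperature, following 48 hours' compound treatment of HT-1080-NT cells (750 cells/well, RPMI, 5% FBS, 37 degrees C).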
TDP1 cell CPT – DT40-hTDP1 cell growth loss with CPT; Potency, µM (top dose mostly 46.2 µM), inactives show top-dose activity change, negative = growth inhibition, usual class: inhibitors; AID 686979; hit rate 12% among 420,000; chicken DT40 Tdp1-/-;hTDP1 cells + 20 nM CPT, ATP luminescence, 48 h; also: potency is read from the fitted curve at half-maximal effect; nearly all actives have a fitted effect of over 55% in size
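Chicken DT40 Tdp1-/- cells stably complemented with human TDP1 were seeded at 400 cells/well in medium containing 20 nM camptothecin, exposed to pin-transferred compounds, and grown at 37 °C for at least 48 hr. Viability was read as ATP luminescence.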
* hit, by the source's call; ? = inconclusive; · = not tested or not shown; [ ] = remark or other dose. Unless noted, calls follow the shape of the dose curve; as a rule, active = well fitted curve in the direction sought with a large enough effect; inconclusive = small, poorly fitted or top-dose-only effect, or another doubt; inactive = no such curve, though single readings can be large; an effect the other way counts as inactive or inconclusive. Unless noted, % is scaled to controls: 0 for no effect and ±100 for the full control effect.

SMILES | HT1080 IDH1KD tx | DT40 TDP1 no CPT | IL-1B inflam inh | HT1080NT lethal | TDP1 cell CPT
Cc1cccc(C(=O)OCC(=O)N2CCCCCC2)c1C | 28% | 21µM* | -27 | 27% | ?
O=C(CSc1ncccn1)NCc1ccccc1Cl | -14% | -5% | -1 | 9% | 0%
Cc1ccccc1C(=O)c1cccn1CC(=O)NC(C)c1ccc2c(c1)OCCO2 (stereo not given) | -3% | ? | -22 | 5% | -11%
CCOc1ccc(CCNC(=O)c2ccc3nc(CC)c(CC)nc3c2)cc1 | 16% | ? | 15 | 9% | ?
Cc1ccc(CCNC(=O)C(NS(=O)(=O)c2ccc3c(c2)oc(=O)n3C)C(C)C)cc1 (stereo not given) | · | -4% | · | · | 2%
COc1cc(NC(=O)c2cc3c(s2)-c2ccccc2OC3)cc(OC)c1OC | · | 8.2µM* | · | · | 16µM*
CCCc1ccc2oc(C(=O)N3CCN(C4CCS(=O)(=O)C4)CC3)c(C)c2c1 (stereo not given) | -14% | ? | -5 | -10% | -10%
Cc1ccc(C(=O)OCC(=O)NCC2COc3ccccc3O2)cc1 (stereo not given) | -6% | -12% | 8 | 0% | -13%
CCCN(CCC)C(=O)CC(c1ccc(F)cc1)c1ccco1 (stereo not given) | -9% | 21µM* | ? | -19% | ?
O=C(Nc1ccc(F)cc1)C1CCN(S(=O)(=O)c2ccc3c(c2)CCCN3C(=O)C2CCC2)CC1 | · | 8.2µM* | · | · | 18µM*
Cc1cc(N/N=C/c2cccc(Cl)c2)nc(NCc2ccccc2)n1 | ? | 7.3µM* | -77* | ? | 8.2µM*
Cc1ccc(NC(=S)NC2CCN(Cc3ccccc3)CC2)c(C)c1 | 12% | ? | -57* | -1% | ?
O=C(NCc1ccccc1)c1onc(CS(=O)(=O)c2ccc(Cl)cc2)c1C(=O)NCc1ccccc1 | -8% | -20% | 8 | 0% | -18%
O=C(CCSCc1cccc(Cl)c1)NCCc1ccccc1 | 22% | -29% | -5 | 11% | -11%
Cc1noc(NS(=O)(=O)c2ccc(NC(=O)c3ccccc3NS(=O)(=O)c3ccc(F)cc3)cc2)c1C | 14% | -15% | 27 | 19% | 37%
Cc1cc(Sc2nc(N)ncc2[N+](=O)[O-])ncn1 | 6.5µM* | 1.3µM* | -109* | 5.8µM* | 0.73µM*
O=C(CNc1cccc([N+](=O)[O-])c1)NCCCc1ccccc1 | -5% | ? | -96* | -6% | -3%
Cc1cccc(-n2c(O)c(C=Nc3cc(O)ccc3C)c3ccccc3c2=O)n1 | ? | ? | -13 | ? | 21µM*
CCC1CN(C(=O)N2CCC(C(=O)N3CCN(c4cccc(C)c4C)CC3)CC2)c2ccccc2O1 (stereo not given) | · | 5.8µM* | · | · | 7.3µM*
C=CC[C@@H](CC(=O)N[C@@H](CO)Cc1ccccc1)C(=O)N[C@@H](COC(=O)[C@H](CC=C)CC(=O)OC(C)(C)C)Cc1c[nH]c2ccccc12 | -22% | 21µM* | -19 | -19% | ?
Cc1ccc(CNc2ncnc3c2nnn3C)cc1 | · | ? | · | · | -6%
COC(=O)Cn1cc(C(=O)C(C)(C)C)c2ccccc21 | 0% | 1% | -74* | 7% | 2%
Cn1c(SCC(=O)NNC(=O)Cc2ccccc2)nnc1-c1ccc(Cl)cc1 | 2% | -7% | -26 | -1% | -11%
COc1ccc(C(=O)Nc2cc(-c3ccccc3)nn2-c2ccccc2F)cc1 | -3% | ? | ? | -17% | 23µM*
O=C(Cc1coc2cc(O)ccc12)NNC(=O)c1ccc(Br)s1 | -8% | -23% | -23 | -4% | -25%
SMILES | HT1080 IDH1KD tx | DT40 TDP1 no CPT | IL-1B inflam inh | HT1080NT lethal | TDP1 cell CPT
CCCCOc1ccc(C(O)(CC)CCN2CCOCC2)cc1 (stereo not given) | -15% | -27% | ? | -13% | -26%
CCCCN1C(=O)C(CC(=O)NCCCN(C)C)CC(C(=O)N(C(C)C)C(C)C)=C1C (stereo not given) | 26% | 8% | 0 | 10% | -5%
O=C(NC(=S)NNC(=O)c1ccco1)c1ccc(F)cc1 | ? | 16µM* | 18 | -28% | ?
Cc1ccccc1N(CC(=O)N/N=C/c1cc(Br)c(C)o1)S(C)(=O)=O | -7% | ? | -9 | -5% | -11%
CN(C)S(=O)(=O)N1CCC(Oc2ccc(C(=O)NCc3cnn(C)c3)cc2)CC1 | 8% | 21µM* | 38 | 4% | -21%
Cc1ccc(S(=O)(=O)Nc2ccc3c4c(cccc24)CC3)c(C)c1 | 10µM* | 13µM* | 45 | 21µM* | 15µM*
Cc1ccc(-n2ncc3c(Nc4ccc5c(c4)OCCO5)ncnc32)cc1Cl | · | 23µM* | · | · | ?
